The results in this text go back to PubChem BioAssay (EPA / NIEHS).

Each structure is given as a SMILES string. Calls of active or inactive are those of the source. Rule for the calls: active = hit-call score of the fitted dose curve at least 0.9, where 1 is the maximum; inactive = score below 0.9.

Holding throughout (conditions): mRNA level, 48 h; actives raise or lower the signal
Read-out in one test: Caspase-3 (Homo sapiens) (UniProt P42574)
In words: LTEA_HepaRG_CASP3: Life Technologies and Expression Analysis (LTEA) Assay for cysteine-aspartic acid protease (CASP3) using HepaRG (AID 2283477). In outline: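 Transcript-level assay: CASP3 mRNA in human HepaRG after 48 h treatment, eight half-log concentrations from 100 uM in 0.5% DMSO, quantified by qRT-PCR.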

Read-out in test [1]: Cytochrome P450 (CYP24A1), CYP24A1 (gene 1591)
In words: LTEA_HepaRG_CYP24A1: Life Technologies and Expression Analysis (LTEA) Assay for Cytochrome P450 (CYP24A1) using HepaRG (AID 2283478). In outline:
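Gene expression of CYP24A1 by TaqMan qRT-PCR in HepaRG after 48 h treatment, highest concentration 100 uM; activity fitted in both directions relative to DMSO vehicle.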

Read-out in test [2]: Cytochrome P450 (CYP1A2), CYP1A2 (gene 1544)
In words: LTEA_HepaRG_CYP1A2: Life Technologies and Expression Analysis (LTEA) Assay for Cytochrome P450 (CYP1A2) using HepaRG (AID 2283479). In outline:
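In duplicate wells, HepaRG cultures maintained in 0.5% DMSO were treated 48 h across an 8-point, half-log series topping at 100 uM; phenobarbital (1 mM) served as induction control. Expression was read by qRT-PCR.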

Read-out in test [3]: cysteine-aspartic acid protease (CASP8), CASP8 (gene 841)
In words: LTEA_HepaRG_CASP8: Life Technologies and Expression Analysis (LTEA) Assay for cysteine-aspartic acid protease (CASP8) using HepaRG (AID 2283480). An outline of the steps:
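Differentiated HepaRG cells in serum-free induction medium, 48 h exposure, eight-point half-log series from 100 uM in 0.5% DMSO, duplicates. CASP8 mRNA by qRT-PCR, normalized to ACTB, GAPDH, POLR2A; bidirectional fit versus DMSO.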

Read-out in test [4]: Cytochrome P450 (CYP2B6), CYP2B6 (gene 1555)
In words: LTEA_HepaRG_CYP2B6: Life Technologies and Expression Analysis (LTEA) Assay for Cytochrome P450 (CYP2B6) using HepaRG (AID 2283481). In outline: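 Human HepaRG, 48 h dosing, 0.5% DMSO vehicle, top dose 100 uM. CYP2B6 transcript by qRT-PCR, housekeeping-normalized, bidirectional curve fit.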

Read-out in test [5]: Cytochrome P450 2C19 (Homo sapiens) (UniProt P33261)
In words: LTEA_HepaRG_CYP2C19: Life Technologies and Expression Analysis (LTEA) Assay for CYP2C19 using HepaRG (AID 2283482). In outline:
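Endpoint: CYP2C19 mRNA change, bidirectional fit vs 0.5% DMSO. Cells: HepaRG, 48 h exposure, eight-point series topping at 100 uM. Quantitation: qRT-PCR normalized to ACTB, GAPDH, POLR2A.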

Read-out in another test: CYP2C8 (gene 1558)
In words: LTEA_HepaRG_CYP2C8: Life Technologies and Expression Analysis (LTEA) Assay for CYP2C8 using HepaRG (AID 2283483). In outline: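 Differentiated HepaRG cells in serum-free induction medium exposed 48 h in duplicate to 8 half-log concentrations from 100 uM in 0.5% DMSO. CYP2C8 mRNA by qRT-PCR normalized to ACTB, GAPDH, POLR2A; bidirectional fit versus DMSO.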

Read-out in a further test: CYP2C9 (gene 1559)
In words: LTEA_HepaRG_CYP2C9: Life Technologies and Expression Analysis (LTEA) Assay for CYP2C9 using HepaRG (AID 2283484). In outline: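 Differentiated human HepaRG cells in serum-free induction medium were exposed 48 h to chemicals in 8-point half-log series from 100 uM (0.5% DMSO), in duplicate. CYP2C9 mRNA was measured by qRT-PCR, normalized to ACTB/GAPDH/POLR2A, with bidirectional fitting versus DMSO.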

Read-out in a further test: CYP2E1 (gene 1571)
In words: LTEA_HepaRG_CYP2E1: Life Technologies and Expression Analysis (LTEA) Assay for CYP2E1 using HepaRG (AID 2283485). In outline:
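Differentiated HepaRG cells were treated in duplicate for 48 h with chemicals in 0.5% DMSO, from 100 uM downward in half-log dilutions. RNA was then analysed by qRT-PCR for CYP2E1 induction or loss.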

Read-out in another test: CYP4A11 (gene 1579)
In words: LTEA_HepaRG_CYP4A11: Life Technologies and Expression Analysis (LTEA) Assay for CYP4A11 using HepaRG (AID 2283486). In outline:
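Human hepatic HepaRG cultures receive duplicate 48 h exposures across a concentration-response series topping at 100 uM. Expression changes in CYP4A11 are measured by qRT-PCR relative to DMSO controls.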

Read-out in test [6]: Cytochrome P450 3A4 (Homo sapiens) (UniProt P08684)
In words: LTEA_HepaRG_CYP3A4: Life Technologies and Expression Analysis (LTEA) Assay for CYP3A4 using HepaRG (AID 2283487). In outline:
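HepaRG, 48 h exposure, 8-pt CRC from 100 uM (half-log), 0.5% DMSO, duplicates; serum-free induction medium. Readout: CYP3A4 mRNA, qRT-PCR, ACTB/GAPDH/POLR2A normalization. Bidirectional fit vs DMSO.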

Read-out in test [7]: DNA damage-inducible transcript 3 (DDIT3), DDIT3 (gene 1649)
In words: LTEA_HepaRG_DDIT3: Life Technologies and Expression Analysis (LTEA) Assay for DNA damage-inducible transcript 3 (DDIT3) using HepaRG (AID 2283488). An outline of the steps:
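Changes in DDIT3 transcript, in either direction relative to 0.5% DMSO vehicle, were quantified by TaqMan qRT-PCR after 48 h chemical exposure of HepaRG cells at 8 concentrations, maximum 100 uM.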

Read-out in test [8]: Pro-epidermal growth factor (Homo sapiens) (UniProt P01133)
In words: LTEA_HepaRG_EGF: Life Technologies and Expression Analysis (LTEA) Assay for Epidermal growth factor (EGF) using HepaRG (AID 2283489). In outline: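 Concentration-response mRNA assay: HepaRG cells dosed 48 h (max 100 uM, 0.5% DMSO), EGF measured by qRT-PCR and normalized to ACTB/GAPDH/POLR2A.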

Read-out in test [9]: Early growth response protein 1 (EGR1) transcription factor, EGR1 (gene 1958)
In words: LTEA_HepaRG_EGR1: Life Technologies and Expression Analysis (LTEA) Assay for Early growth response protein 1 (EGR1) transcription factor using HepaRG (AID 2283490). In outline: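 Differentiated HepaRG cells in serum-free induction medium exposed 48 hours, duplicate, to 8 half-log concentrations up to 100 uM in 0.5% DMSO. EGR1 mRNA measured by TaqMan qRT-PCR, normalized to ACTB, GAPDH, POLR2A; bidirectional fit versus DMSO.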

Read-out in test [10]: Cytochrome P450 3A7 (Homo sapiens) (UniProt P24462)
In words: LTEA_HepaRG_CYP3A7: Life Technologies and Expression Analysis (LTEA) Assay for CYP3A7 using HepaRG (AID 2283492). An outline of the steps: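 qRT-PCR of CYP3A7 in HepaRG lysates after 48 h treatment; concentration-response (8 points, max 100 uM) analysed bidirectionally relative to 0.5% DMSO controls.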

Read-out in the next test: CYP3A5 (gene 1577)
In words: LTEA_HepaRG_CYP3A5: Life Technologies and Expression Analysis (LTEA) Assay for CYP3A5 using HepaRG (AID 2283493). An outline of the steps:
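mRNA induction or loss of CYP3A5 assessed in HepaRG after 48 h dosing, 100 uM top concentration, duplicate wells; TaqMan qRT-PCR with ACTB, GAPDH, POLR2A normalization; 0.5% DMSO as negative control.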

Read-out in test [11]: Fatty Acid-Binding Protein 1 (FABP1), FABP1 (gene 2168)
In words: LTEA_HepaRG_FABP1: Life Technologies and Expression Analysis (LTEA) Assay for Fatty Acid-Binding Protein 1 (FABP1) using HepaRG (AID 2283494). An outline of the steps:
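Differentiated human HepaRG cells exposed 48 h in serum-free induction medium to eight half-log concentrations up to 100 uM (0.5% DMSO), duplicate. FABP1 mRNA by qRT-PCR, normalised to ACTB, GAPDH, POLR2A; bidirectional fitting against DMSO.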

Read-out in test [12]: Cytochrome P450 4A22 (Homo sapiens) (UniProt Q5TCH4)
In words: LTEA_HepaRG_CYP4A22: Life Technologies and Expression Analysis (LTEA) Assay for Cytochrome P450 4A22 (CYP4A22) using HepaRG (AID 2283495). In outline:
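Concentration-response (8 points, max 100 uM, 0.5% DMSO) in human HepaRG liver cells after 48 h exposure. CYP4A22 mRNA by TaqMan qRT-PCR with housekeeping-gene normalization.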

Read-out in test [13]: Cytochrome P450 7A1 (Homo sapiens) (UniProt P22680)
In words: LTEA_HepaRG_CYP7A1: Life Technologies and Expression Analysis (LTEA) Assay for Cytochrome P450 7A1 (CYP7A1) using HepaRG (AID 2283496). An outline of the steps: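 Gene expression endpoint in human HepaRG liver cells treated for 48 h with test chemicals (up to 100 uM, 0.5% DMSO). Values come from bidirectional concentration-response fitting versus DMSO.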

Read-out in test [14]: Ezrin (EZR), EZR (gene 7430)
In words: LTEA_HepaRG_EZR: Life Technologies and Expression Analysis (LTEA) Assay for Ezrin (EZR) using HepaRG (AID 2283491). An outline of the steps: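 Read-out is EZR transcript level by qRT-PCR, normalized to three housekeeping genes and fitted bidirectionally against the DMSO control. Human HepaRG cells received test chemicals for 48 h at eight half-log concentrations up to 100 uM in 0.5% DMSO.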

Chain of Cytochrome P450 2C19 (Homo sapiens) (P33261 whole entry, looked up): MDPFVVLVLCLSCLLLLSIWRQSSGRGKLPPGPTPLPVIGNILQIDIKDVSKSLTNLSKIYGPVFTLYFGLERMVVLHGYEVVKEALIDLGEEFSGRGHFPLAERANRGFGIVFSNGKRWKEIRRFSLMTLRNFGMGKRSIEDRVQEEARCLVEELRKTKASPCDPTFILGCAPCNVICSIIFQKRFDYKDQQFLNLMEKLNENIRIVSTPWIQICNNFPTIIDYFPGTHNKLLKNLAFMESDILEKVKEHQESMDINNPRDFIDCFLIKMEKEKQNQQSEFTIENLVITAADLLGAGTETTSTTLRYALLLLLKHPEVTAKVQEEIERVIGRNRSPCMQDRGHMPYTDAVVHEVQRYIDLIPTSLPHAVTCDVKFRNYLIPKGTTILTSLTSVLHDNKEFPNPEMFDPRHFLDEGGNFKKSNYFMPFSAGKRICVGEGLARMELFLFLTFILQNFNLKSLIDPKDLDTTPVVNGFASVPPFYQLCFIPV
Chain of Cytochrome P450 3A7 (Homo sapiens) (P24462 whole entry, looked up): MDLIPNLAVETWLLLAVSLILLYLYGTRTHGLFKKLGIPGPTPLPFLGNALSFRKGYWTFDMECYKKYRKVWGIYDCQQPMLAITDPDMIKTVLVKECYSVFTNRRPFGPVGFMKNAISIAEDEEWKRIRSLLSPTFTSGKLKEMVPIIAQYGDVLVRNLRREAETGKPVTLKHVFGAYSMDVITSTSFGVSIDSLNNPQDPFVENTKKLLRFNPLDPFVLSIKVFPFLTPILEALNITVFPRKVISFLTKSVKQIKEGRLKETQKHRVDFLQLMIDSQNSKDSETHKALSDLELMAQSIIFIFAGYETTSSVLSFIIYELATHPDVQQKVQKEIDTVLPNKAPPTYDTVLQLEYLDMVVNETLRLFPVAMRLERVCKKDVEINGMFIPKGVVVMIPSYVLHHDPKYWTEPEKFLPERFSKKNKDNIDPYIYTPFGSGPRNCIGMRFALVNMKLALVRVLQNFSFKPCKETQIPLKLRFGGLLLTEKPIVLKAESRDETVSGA
Chain of Cytochrome P450 3A4 (Homo sapiens) (P08684 whole entry, looked up): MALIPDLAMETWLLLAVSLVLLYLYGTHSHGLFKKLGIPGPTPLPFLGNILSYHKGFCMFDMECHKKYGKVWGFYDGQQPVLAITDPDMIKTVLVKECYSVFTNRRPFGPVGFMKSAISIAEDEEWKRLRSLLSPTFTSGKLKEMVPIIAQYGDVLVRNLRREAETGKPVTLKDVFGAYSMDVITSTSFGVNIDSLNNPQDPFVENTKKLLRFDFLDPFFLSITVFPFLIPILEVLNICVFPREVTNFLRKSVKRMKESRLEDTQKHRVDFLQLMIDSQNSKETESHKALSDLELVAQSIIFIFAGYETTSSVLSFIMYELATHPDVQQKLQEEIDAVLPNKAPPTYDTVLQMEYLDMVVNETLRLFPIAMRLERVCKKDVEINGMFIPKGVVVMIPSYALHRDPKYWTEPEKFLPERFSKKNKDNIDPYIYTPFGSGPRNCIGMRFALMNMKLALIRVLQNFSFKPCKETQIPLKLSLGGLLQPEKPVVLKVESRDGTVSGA
Chain of Caspase-3 (Homo sapiens) (P42574 whole entry, looked up): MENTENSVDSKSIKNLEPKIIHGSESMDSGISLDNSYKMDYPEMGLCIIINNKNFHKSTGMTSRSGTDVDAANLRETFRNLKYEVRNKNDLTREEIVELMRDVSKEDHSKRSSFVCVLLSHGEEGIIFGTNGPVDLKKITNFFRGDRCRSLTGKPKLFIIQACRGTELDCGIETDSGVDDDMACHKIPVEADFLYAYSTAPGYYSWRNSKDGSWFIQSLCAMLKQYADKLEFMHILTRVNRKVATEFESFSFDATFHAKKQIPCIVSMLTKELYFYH

As for `CCCCCCOCCO`, the call (with Caspase-3 (Homo sapiens); in test [1]; in [2]; in [3]; in test [4]; in test [5]) was inactive. Besides, the result (with CYP2C8 (gene 1558); with CYP2C9 (gene 1559); with CYP2E1 (gene 1571); in the test with CYP4A11 (gene 1579); in test [6]; in test [7]) was inactive. The call (in test [8]; in [9]; in test [10]; with CYP3A5 (gene 1577); in test [11]; in test [12]) was inactive. Moreover, in test [13], the outcome was inactive.

As for `Cc1ccc(Cl)cc1`, the outcome (with Caspase-3 (Homo sapiens); in test [1]; in [2]; in [3]; in [4]; in test [5]) was inactive. For the same compound, the compound was called inactive (with CYP2C8 (gene 1558); in the test with CYP2C9 (gene 1559); in the test with CYP2E1 (gene 1571); with CYP4A11 (gene 1579); in test [6]; in [7]). The compound was classed as inactive (in test [8]; in test [9]; in test [10]; with CYP3A5 (gene 1577); in test [11]; in test [12]). Also, the result in [13] was inactive.

As to `CC(=O)Oc1ccccc1C(=O)O`, the result (in the test with Caspase-3 (Homo sapiens); in [1]; in [3]; in test [4]; in [5]; in the test with CYP2C8 (gene 1558)) was inactive. In addition, the outcome (with CYP2C9 (gene 1559); in the test with CYP2E1 (gene 1571); in the test with CYP4A11 (gene 1579); in test [6]; in [7]; in test [8]) was inactive. In addition, the result (in test [9]; in [14]; in test [10]; with CYP3A5 (gene 1577); in [11]; in test [12]) was inactive. Also, the compound was classed as inactive in test [13]. The AC50 in test [2] is 50 µM (active).

Consider `CCCCCCCCCCCCCCCCCC(=O)O`, for which the outcome (in the test with Caspase-3 (Homo sapiens); in test [1]; in [2]; in [3]; in [4]; in [5]) was inactive. The outcome (with CYP2C8 (gene 1558); with CYP2C9 (gene 1559); with CYP2E1 (gene 1571); with CYP4A11 (gene 1579); in [6]; in test [7]) was inactive. The compound was called inactive (in test [8]; in test [9]; in [10]; with CYP3A5 (gene 1577); in test [11]; in [12]). The result in test [13] was inactive.

The AC50 is the concentration at which the activity in the assay is half-maximal.
